The source of these data is PubChem BioAssay (NCI).

About 83,000 compounds went through this panel and 20% of them were active in at least one assay; those are over-represented in the sample as a whole.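 A percent growth of 40 corresponds to 60% growth inhibition; 0 means no net growth; -100 means all cells died. Active threshold: below 10.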 Values without a mark were called inactive. Active and inactive are the calls of the source.

Some test systems named below: HCT-15 colon; HT29 colon; SNB-75 CNS; U251 CNS; PC-3 prostate; SK-MEL-5 melanoma; UACC-62 melanoma; LOX IMVI melanoma; SK-MEL-28 melanoma; SNB-19 CNS.
What all share (test): NCI-60 one-dose screen, 48 h (100 = growth as untreated, 0 = no growth, -100 = all killed)
Holding throughout (conditions): 10 µM unless noted

In the case of `COc1ccc(NC(=O)c2ccc(-c3ccccc3)cc2)c(C(N)=O)c1`, the growth with HCT-15 colon was 97.1%; with HT29 colon, 99.9%; with SNB-75 CNS it was 112%; with U251 CNS, 98.4%; in the test on PC-3 prostate it was 93.1%; in the test with SK-MEL-5 melanoma, 101%. Moreover, the growth in the test on UACC-62 melanoma was 91.5%; in the test on LOX IMVI melanoma, 96.6%; in the test on SK-MEL-28 melanoma, 108%.

For the compound `O=[N+]([O-])c1ccc(NS(=O)(=O)c2ccc(Cl)c(Cl)c2)cc1`, the growth with HCT-15 colon is 88.7%; in the test with HT29 colon it was 102%; in the test on SNB-75 CNS, 86.7%; with SNB-19 CNS, 70.1%; in the test on SK-MEL-5 melanoma, 40.2%; in the test on UACC-62 melanoma, 38.8%. For the same compound, the growth is 93.3% in the test with LOX IMVI melanoma and 78.4% in the test with SK-MEL-28 melanoma.

Turning to `C/C(=C\CCc1ccsc1)CC/C=C(\C)CCCN1CCSCC1`, the growth in the test with HCT-15 colon was 82.5%; in the test on HT29 colon, 88.1%; in the test with SNB-75 CNS, 101%; in the test on SNB-19 CNS, 96.1%; in the test on PC-3 prostate, 80.4%; in the test on SK-MEL-5 melanoma, 77.2%. Further, the values for the growth with UACC-62 melanoma and in the test with SK-MEL-28 melanoma were 77% and 94.6%, respectively.

For the compound `Nc1ccn(C2O[C@H](CO)[C@@H](O)[C@@H]2O)c(=O)n1` (stereo partly drawn), the growth in the test with HCT-15 colon was 59.5%; in the test with HT29 colon it was 42.7%; in the test with SNB-75 CNS, 78.6%; in the test on U251 CNS, 40%; in the test on PC-3 prostate, 63.9%; with SK-MEL-5 melanoma, 45.1%. In addition, the growth in the test with UACC-62 melanoma is 22.1%; in the test on LOX IMVI melanoma, 19.1%; in the test with SK-MEL-28 melanoma, 68.5%.

`CCCCCN1C(=O)CCC1=O`: the growth was 106% in the test on HCT-15 colon; 102% with HT29 colon; 101% with SNB-19 CNS; 99% in the test on U251 CNS; 95.1% with PC-3 prostate; 102% in the test with SK-MEL-5 melanoma. Also, the growth is 99.3% in the test with UACC-62 melanoma, 102% in the test on LOX IMVI melanoma and 110% with SK-MEL-28 melanoma.

As for `CN1CCC[C@@H]1CCO[C@](C)(c1ccccc1)c1ccc(Cl)cc1`, the growth with HCT-15 colon was 62.2%; in the test with HT29 colon, 17.3%; with SNB-19 CNS, 99.5%; in the test on U251 CNS it was 64.3%; in the test on PC-3 prostate, 66.2%; in the test on SK-MEL-5 melanoma it was -100% (active). In addition, the growth is 37.2% with UACC-62 melanoma, 70.7% with LOX IMVI melanoma and 44.3% in the test on SK-MEL-28 melanoma.

For the compound `N#Cc1c(-c2ccccc2)cc(-c2ccccc2)n(CCCCC(=O)O)c1=O`, the growth is 71.3% in the test on HCT-15 colon; 99.8% with HT29 colon; 96.1% in the test on SNB-19 CNS; 93.3% with U251 CNS; 93.1% in the test on PC-3 prostate; 93.7% in the test on SK-MEL-5 melanoma. The growth in the test on UACC-62 melanoma was 80.6%; in the test on LOX IMVI melanoma, 88.2%; with SK-MEL-28 melanoma it was 89.5%.

As to `COc1cc(C2CC(C3C(=O)N(C)C(=O)N(C)C3=O)=NN2c2cc(Cl)cc(Cl)c2)cc(OC)c1OC` (stereo not drawn), the growth was 98.2% with HCT-15 colon; 91.6% in the test on HT29 colon; 91.7% in the test with SNB-19 CNS; 92.5% with U251 CNS; 74.3% with PC-3 prostate; 91.3% in the test on SK-MEL-5 melanoma. The growth is 75.6% in the test with UACC-62 melanoma, 99% in the test with LOX IMVI melanoma and 101% with SK-MEL-28 melanoma.

Regarding `Clc1ccc2[nH]cc(-c3cncn3CCc3ccccc3)c2c1`, the growth in the test on HCT-15 colon is 51%; in the test on HT29 colon, 57.3%; in the test with SNB-19 CNS, 71.1%; in the test with U251 CNS it was 57.9%; in the test on PC-3 prostate, 46.7%; in the test on SK-MEL-5 melanoma it was 10.8%. Further, the growth is 57.4% in the test with UACC-62 melanoma, 70% in the test with LOX IMVI melanoma and 69.8% in the test on SK-MEL-28 melanoma.

Turning to `Nc1nc2c(nnn2Cc2ccc(Cl)c(Cl)c2)c(=O)[nH]1`, the growth is 98.7% in the test with HCT-15 colon; 100% with HT29 colon; 95.1% in the test with SNB-19 CNS; 96.6% in the test with U251 CNS; 79.3% in the test on PC-3 prostate; 107% in the test on SK-MEL-5 melanoma. Besides, the growth with UACC-62 melanoma was 73.9%; with LOX IMVI melanoma, 93.9%; in the test on SK-MEL-28 melanoma, 111%.

As to `CC[n+]1c(/C=C/c2ccc(N3CCCC3)cc2)cccc1/C=C/c1ccc(N2CCCC2)cc1`, the growth with HCT-15 colon is -85.7% (active); in the test with HT29 colon, -82.9% (active); in the test on SNB-19 CNS, -93.9% (active); with U251 CNS it was -89.6% (active); in the test with PC-3 prostate, -76.8% (active); in the test with SK-MEL-5 melanoma it was -87.6% (active). The values for the growth in the test on UACC-62 melanoma, in the test with LOX IMVI melanoma and in the test on SK-MEL-28 melanoma were -86% (active), -76.5% (active) and -93.6% (active), respectively.

Consider `CCOC(=O)N1CCC(N=C2CSc3nnc(-c4cc(C(F)(F)F)cc(C(F)(F)F)c4)n3N2)CC1`, for which the growth is 25.2% with HCT-15 colon; -3.65% (active) in the test with HT29 colon; 58.2% in the test with SNB-19 CNS; 22.6% with U251 CNS; 2.55% (active) in the test with PC-3 prostate; -67.5% (active) in the test on SK-MEL-5 melanoma. In addition, the growth with UACC-62 melanoma was 32.6%; with LOX IMVI melanoma it was 16.5%; with SK-MEL-28 melanoma it was 44.5%.

Take `c1ccc(CN=C(NCc2ccccc2)NCc2ccccc2)cc1`: the growth is 79.7% with HCT-15 colon; 62.6% in the test with HT29 colon; 68.1% in the test on SNB-19 CNS; 51.9% in the test on U251 CNS; 24.9% in the test with PC-3 prostate; 35% with SK-MEL-5 melanoma. Further, the results for the growth in the test with UACC-62 melanoma, with LOX IMVI melanoma and in the test on SK-MEL-28 melanoma were 63.8%, 59.8% and 98.8%, respectively.

As for `CC12CCC3C(=CCc4cc(O)ccc43)C1CCC2=O` (stereo not drawn), the growth is 96.1% in the test with HCT-15 colon; 94.5% in the test with HT29 colon; 103% in the test on SNB-19 CNS; 98.7% in the test on U251 CNS; 88.9% with PC-3 prostate; 97.5% with SK-MEL-5 melanoma. Also, the results for the growth with UACC-62 melanoma, with LOX IMVI melanoma and in the test with SK-MEL-28 melanoma were 88.9%, 102% and 103%, respectively.

With `O=C1C2C(C(=O)N1CC[Se][Se]CCN1C(=O)C3C(C1=O)[C@H]1C=C[C@@H]3C1)[C@H]1C=C[C@@H]2C1` (stereo partly drawn), the growth in the test on HCT-15 colon is 1.11% (active); in the test on HT29 colon it was -8.38% (active); in the test with SNB-19 CNS, -55.5% (active); in the test on U251 CNS, -90.5% (active); in the test with PC-3 prostate it was -12.8% (active); with SK-MEL-5 melanoma it was -53.9% (active). Further, the figures for the growth in the test with UACC-62 melanoma, in the test with LOX IMVI melanoma and in the test with SK-MEL-28 melanoma were -60.8% (active), -26% (active) and -3.71% (active), respectively.
